In this experiment the target is T1, GST-Nv-NF-kB (Cys allele) (Nematostella vectensis, UniProt E5G601 2-411).
T1 sequence: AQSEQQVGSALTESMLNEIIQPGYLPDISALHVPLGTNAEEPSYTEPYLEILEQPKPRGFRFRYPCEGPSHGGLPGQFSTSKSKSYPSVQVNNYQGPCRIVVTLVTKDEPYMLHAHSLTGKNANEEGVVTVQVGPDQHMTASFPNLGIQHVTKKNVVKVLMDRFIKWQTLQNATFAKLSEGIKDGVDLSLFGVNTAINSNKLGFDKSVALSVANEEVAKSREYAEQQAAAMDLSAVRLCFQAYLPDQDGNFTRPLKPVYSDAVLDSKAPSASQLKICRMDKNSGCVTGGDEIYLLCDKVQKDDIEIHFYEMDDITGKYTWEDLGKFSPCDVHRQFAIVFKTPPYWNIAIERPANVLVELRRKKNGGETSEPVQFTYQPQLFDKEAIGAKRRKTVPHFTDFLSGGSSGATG
The experiment is described as follows: protein-binding microarray (PBM); PBM: ~300 nM protein, 6 mM HEPES pH 7.8, 80 mM KCl, 0.5 mM EDTA, 0.5 mM EGTA, 6% glycerol, 35 ng/ul poly-dIdC, 1% milk, 1 h, room temperature; Ap Aiptasia and Nv Nematostella (sea anemones) / Co Capsaspora / Aq Amphimedon (sponge) / Dm Drosophila / Hu human; RHD is the Rel homology domain; high values mean tight binding. The settings on record: dsDNA, one strand shown.
Consider “CCGATTAACATCAGGGGAACGCATGATGTTAATCGGGTCTTGATTCGCTTGACGCTGCTG”, for which the binding signal was 5.4 z-score.

As to “CCGATTAACATCAGGGGGCTATATGATGTTAATCGGGTCTTGATTCGCTTGACGCTGCTG”, the binding signal amounted to 3.23 z-score.

“CCGATTAACATCAAATTTCCCAGTGATGTTAATCGGGTCTTGATTCGCTTGACGCTGCTG”: the binding signal is 3.48 z-score.

“CCGATTAACATCAAAAAATCCCATGATGTTAATCGGGTCTTGATTCGCTTGACGCTGCTG” returned a binding signal of 5.22 z-score.

“CCGATTAACATCAAAAATCCCAATGATGTTAATCGGGTCTTGATTCGCTTGACGCTGCTG”: the binding signal came out at 3.4 z-score.

Sequence “CCGATTAACATCAAAAAAACCCCTGATGTTAATCGGGTCTTGATTCGCTTGACGCTGCTG” yielded a binding signal of 10 z-score.

In turn, “CCGATTAACATCAGGGAATTTACTGATGTTAATCGGGTCTTGATTCGCTTGACGCTGCTG” gave a binding signal of 6.69 z-score.

With “CCGATTAACATCAAGGGGGTACTTGATGTTAATCGGGTCTTGATTCGCTTGACGCTGCTG”, the binding signal is 3.89 z-score.

As to “CCGATTAACATCAGGGGAGGGAATGATGTTAATCGGGTCTTGATTCGCTTGACGCTGCTG”, the binding signal was 5.44 z-score.

Regarding “CCGATTAACATCAGGGGATACACTGATGTTAATCGGGTCTTGATTCGCTTGACGCTGCTG”, the binding signal worked out at 4.02 z-score.

In the case of “CCGATTAACATCAAGGGGGGGTGTGATGTTAATCGGGTCTTGATTCGCTTGACGCTGCTG”, the binding signal worked out at 2.8 z-score.

Turning to “CCGATTAACATCAGGTTTCCCCATGATGTTAATCGGGTCTTGATTCGCTTGACGCTGCTG”, the binding signal worked out at 7.14 z-score.

In the case of “CCGATTAACATCAAAAATACCCCTGATGTTAATCGGGTCTTGATTCGCTTGACGCTGCTG”, the binding signal is 8.45 z-score.

In the case of “CCGATTAACATCAGGGGGGACGATGATGTTAATCGGGTCTTGATTCGCTTGACGCTGCTG”, the binding signal was determined as 4.55 z-score.

The sequence “CCGATTAACATCAGGGGAACCACTGATGTTAATCGGGTCTTGATTCGCTTGACGCTGCTG” came in with a binding signal of 6.92 z-score.

“CCGATTAACATCAAAAAACCCCTTGATGTTAATCGGGTCTTGATTCGCTTGACGCTGCTG” returned a binding signal of 8.78 z-score.

“CCGATTAACATCAGGGTATTTTATGATGTTAATCGGGTCTTGATTCGCTTGACGCTGCTG” yielded a binding signal of 8.31 z-score.

As to “CCGATTAACATCAAGAACTTCCCTGATGTTAATCGGGTCTTGATTCGCTTGACGCTGCTG”, the binding signal was found to be 3.73 z-score.

The sequence “CCGATTAACATCACGGGGAATTCTGATGTTAATCGGGTCTTGATTCGCTTGACGCTGCTG” had a binding signal of 10.1 z-score.

As to “CCGATTAACATCAGGGGATTTAATGATGTTAATCGGGTCTTGATTCGCTTGACGCTGCTG”, the binding signal was 8.23 z-score.

As for “CCGATTAACATCAGGGGAATTAATGATGTTAATCGGGTCTTGATTCGCTTGACGCTGCTG”, the binding signal was 9.44 z-score.

On to “CCGATTAACATCAAATGTCCCCCTGATGTTAATCGGGTCTTGATTCGCTTGACGCTGCTG”, for which the binding signal came out at 5.25 z-score.

The sequence “CCGATTAACATCAGGAATTCCCCTGATGTTAATCGGGTCTTGATTCGCTTGACGCTGCTG” yielded a binding signal of 12.5 z-score.

“CCGATTAACATCAAAAACTCCCCTGATGTTAATCGGGTCTTGATTCGCTTGACGCTGCTG”: the binding signal was found to be 8.96 z-score.

Sequence “CCGATTAACATCACACATCCCCCTGATGTTAATCGGGTCTTGATTCGCTTGACGCTGCTG” showed a binding signal of 4.4 z-score.

“CCGATTAACATCAAGACTTCCCCTGATGTTAATCGGGTCTTGATTCGCTTGACGCTGCTG” showed a binding signal of 7.56 z-score.

“CCGATTAACATCAGGGGGGTGAATGATGTTAATCGGGTCTTGATTCGCTTGACGCTGCTG” yielded a binding signal of 4.08 z-score.

On to “CCGATTAACATCAGGGGGGTAAATGATGTTAATCGGGTCTTGATTCGCTTGACGCTGCTG”, for which the binding signal came to 4.22 z-score.

“CCGATTAACATCATAAATTCCCATGATGTTAATCGGGTCTTGATTCGCTTGACGCTGCTG” displayed a binding signal of 5.12 z-score.

The sequence “CCGATTAACATCAAATCCCCCCGTGATGTTAATCGGGTCTTGATTCGCTTGACGCTGCTG” came in with a binding signal of 7.22 z-score.

“CCGATTAACATCAAATTCCCATGTGATGTTAATCGGGTCTTGATTCGCTTGACGCTGCTG”: the binding signal turned out to be 4.08 z-score.

In turn, “CCGATTAACATCAGGGGGCGGGATGATGTTAATCGGGTCTTGATTCGCTTGACGCTGCTG” registered a binding signal of 4 z-score.

For “CCGATTAACATCAGGAAATTCCCTGATGTTAATCGGGTCTTGATTCGCTTGACGCTGCTG”, the binding signal worked out at 9.9 z-score.

On to “CCGATTAACATCAGGGGGTGGTATGATGTTAATCGGGTCTTGATTCGCTTGACGCTGCTG”, for which the binding signal is 2.77 z-score.

“CCGATTAACATCAAAAATTACCCTGATGTTAATCGGGTCTTGATTCGCTTGACGCTGCTG” gave a binding signal of 7.43 z-score.

In the case of “CCGATTAACATCACGGGGGATTCTGATGTTAATCGGGTCTTGATTCGCTTGACGCTGCTG”, the binding signal was 7.68 z-score.

Turning to “CCGATTAACATCAAAGGACCCCCTGATGTTAATCGGGTCTTGATTCGCTTGACGCTGCTG”, the binding signal came out at 2.82 z-score.

In turn, “CCGATTAACATCACAGTCCCCCCTGATGTTAATCGGGTCTTGATTCGCTTGACGCTGCTG” came in with a binding signal of 5.07 z-score.

As to “CCGATTAACATCAAAAAGCCCCCTGATGTTAATCGGGTCTTGATTCGCTTGACGCTGCTG”, the binding signal was determined as 9.31 z-score.

“CCGATTAACATCAGAAATATCCCTGATGTTAATCGGGTCTTGATTCGCTTGACGCTGCTG” yielded a binding signal of 2.67 z-score.

The values above are taken from PMC5700166.
